PubChem BioAssay (NCI)
This is part of a sample that, as a whole, favours compounds with a hit. Of some 79,000 tested, about 15% had one in any assay. Values without a mark were called inactive. Active and inactive are the calls of the source. Cut-off read from the data, not from the text of the source: active = growth inhibition above about 70%; inactive = the rest.

Experiments:
[1] = NCI Yeast Anticancer Drug Screen. Data for the rad50 strain (AID 155);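 note: 0% = growth of vehicle-only cultures of the same strain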; settings: S. cerevisiae rad50 strain growth inhibition, stronger effect = higher value
Outline: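 DNA repair mutant yeast, compound exposure, growth read-out; inhibition is taken relative to vehicle.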

[2] = NCI Yeast Anticancer Drug Screen. Data for the mec2-1 strain (AID 157); settings: S. cerevisiae mec2-1 strain, stronger effect = higher value
Outline: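 Cells of the genetically defined mec2-1 yeast strain are incubated with test compound. Inhibition of growth is calculated against vehicle-treated controls.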

[3] = NCI Yeast Anticancer Drug Screen. Data for the sgs1 mgt1 strain (AID 161);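 note: 0% = growth of cultures given vehicle only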; settings: S. cerevisiae sgs1 mgt1 strain, stronger effect = higher value
Outline: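 Test agents were incubated with a DNA-repair-mutant yeast strain. Growth was then read and compared against vehicle-treated controls.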

[4] = NCI Yeast Anticancer Drug Screen. Data for the cln2 rad14 strain (AID 165);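 note: 0% = growth equal to vehicle treated cultures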; settings: S. cerevisiae cln2 rad14 strain, stronger effect = higher value
Outline: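 The screen exposed genetically defined yeast (cln2 rad14) to test compounds and scored growth inhibition relative to vehicle-treated controls.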

[5] = NCI Yeast Anticancer Drug Screen. Data for the bub3 strain (AID 167); settings: S. cerevisiae bub3 mutant strain, stronger effect = higher value
Outline: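 In this screen, a yeast mutant lacking normal mitotic checkpoint function is challenged with compound. Relative growth versus vehicle gives the inhibition value.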

[6] = NCI Yeast Anticancer Drug Screen. Data for the mlh1 rad18 strain (AID 175); settings: S. cerevisiae mlh1 rad18 strain growth inhibition, stronger effect = higher value
Outline: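 Compound-treated yeast growth, normalised to vehicle controls. Strain bears defined DNA repair mutations.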

[7] = at 5.0 µM (retest, dose inferred, filed as 0.5)
[8] = at 50.0 µM (retest, dose inferred, filed as 5.0)

Q: With `Cn1c(=S)c2[nH]c(SCCN3CCCC3)nc2n(C)c1=O` as the compound, how does the growth inhibition [1, 7] read?
A: The growth inhibition was 83% (active).

Q: And the growth inhibition [1, 8]?
A: The growth inhibition was 99% (active).

Q: What about the growth inhibition ([1]; at 50.0 µM) of the same compound?
A: Its growth inhibition is 90.8% (active).

Q: And the growth inhibition [2, 7]?
A: The growth inhibition was 70% (active).

Q: And the growth inhibition [2, 8]?
A: Its growth inhibition is 99% (active).

Q: And the growth inhibition ([2]; at 50.0 µM)?
A: The growth inhibition was 61.2%.

Q: And the growth inhibition [3, 7]?
A: The growth inhibition was 53%.

Q: What about the growth inhibition [3, 8] of the same compound?
A: Its growth inhibition is 94% (active).

Q: What about the growth inhibition ([3]; at 50.0 µM) of the same compound?
A: The growth inhibition was 67.5%.

Q: And the growth inhibition [4, 7]?
A: The growth inhibition was 28%.

Q: What about the growth inhibition [4, 8] of the same compound?
A: Its growth inhibition is 79% (active).

Q: And the growth inhibition ([4]; at 50.0 µM)?
A: The growth inhibition was 1.75%.

Q: And the growth inhibition [5, 7]?
A: Its growth inhibition is 61%.

Q: What about the growth inhibition [5, 8] of the same compound?
A: Its growth inhibition is 99% (active).

Q: What about the growth inhibition ([5]; at 50.0 µM) of the same compound?
A: Its growth inhibition is 68%.

Q: What about the growth inhibition [6, 7] of the same compound?
A: Its growth inhibition is 37%.

Q: And the growth inhibition [6, 8]?
A: Its growth inhibition is 95% (active).

Q: What about the growth inhibition ([6]; at 50.0 µM) of the same compound?
A: The growth inhibition was 97.2% (active).

Q: For `CCCCCCCCCc1ccc(O)c(Cl)c1`, which growth inhibition [1, 7] is on record?
A: Its growth inhibition is -28%.

Q: And the growth inhibition [1, 8]?
A: The growth inhibition was 94% (active).

Q: What about the growth inhibition ([1]; at 50.0 µM) of the same compound?
A: The growth inhibition was 99.7% (active).

Q: What about the growth inhibition [2, 7] of the same compound?
A: Its growth inhibition is -3%.

Q: What about the growth inhibition [2, 8] of the same compound?
A: Its growth inhibition is 90% (active).

Q: What about the growth inhibition ([2]; at 50.0 µM) of the same compound?
A: The growth inhibition was 99.8% (active).

Q: What about the growth inhibition [3, 7] of the same compound?
A: The growth inhibition was -2%.

Q: What about the growth inhibition [3, 8] of the same compound?
A: The growth inhibition was 99% (active).

Q: What about the growth inhibition ([3]; at 50.0 µM) of the same compound?
A: Its growth inhibition is 99.2% (active).

Q: What about the growth inhibition [4, 7] of the same compound?
A: The growth inhibition was -12%.

Q: And the growth inhibition [4, 8]?
A: Its growth inhibition is 97% (active).

Q: What about the growth inhibition ([4]; at 50.0 µM) of the same compound?
A: The growth inhibition was 99.5% (active).

Q: What about the growth inhibition [5, 7] of the same compound?
A: The growth inhibition was -1%.

Q: What about the growth inhibition [5, 8] of the same compound?
A: Its growth inhibition is 86% (active).

Q: And the growth inhibition ([5]; at 50.0 µM)?
A: The growth inhibition was 99.4% (active).

Q: What about the growth inhibition [6, 7] of the same compound?
A: The growth inhibition was -9%.

Q: And the growth inhibition [6, 8]?
A: The growth inhibition was 99% (active).

Q: And the growth inhibition ([6]; at 50.0 µM)?
A: The growth inhibition was 99.5% (active).

Q: Which growth inhibition [1, 7] does the source give for `Cc1ccc2nc(C[n+]3cccc4ccccc43)ccc2c1` here?
A: Its growth inhibition is 96% (active).

Q: And the growth inhibition [1, 8]?
A: Its growth inhibition is 99% (active).

Q: What about the growth inhibition ([1]; at 50.0 µM) of the same compound?
A: The growth inhibition was 88.8% (active).

Q: What about the growth inhibition [2, 7] of the same compound?
A: The growth inhibition was 95% (active).

Q: What about the growth inhibition [2, 8] of the same compound?
A: The growth inhibition was 100% (active).

Q: And the growth inhibition ([2]; at 50.0 µM)?
A: The growth inhibition was 81.1% (active).

Q: And the growth inhibition [3, 7]?
A: The growth inhibition was 88% (active).

Q: And the growth inhibition [3, 8]?
A: The growth inhibition was 99% (active).

Q: And the growth inhibition ([3]; at 50.0 µM)?
A: The growth inhibition was 99.4% (active).

Q: What about the growth inhibition [4, 7] of the same compound?
A: Its growth inhibition is 92% (active).

Q: What about the growth inhibition [4, 8] of the same compound?
A: The growth inhibition was 98% (active).

Q: And the growth inhibition ([4]; at 50.0 µM)?
A: Its growth inhibition is 99% (active).

Q: And the growth inhibition [5, 7]?
A: Its growth inhibition is 96% (active).

Q: And the growth inhibition [5, 8]?
A: The growth inhibition was 99% (active).

Q: What about the growth inhibition ([5]; at 50.0 µM) of the same compound?
A: Its growth inhibition is 99.7% (active).

Q: What about the growth inhibition [6, 7] of the same compound?
A: Its growth inhibition is 96% (active).

Q: What about the growth inhibition [6, 8] of the same compound?
A: Its growth inhibition is 99% (active).

Q: What about the growth inhibition ([6]; at 50.0 µM) of the same compound?
A: Its growth inhibition is 99.5% (active).

Q: For `O=C(O)C(=O)Cc1ccc(O)cc1`, which growth inhibition [1, 7] is on record?
A: Its growth inhibition is -18%.

Q: What about the growth inhibition [1, 8] of the same compound?
A: Its growth inhibition is -30%.

Q: What about the growth inhibition ([1]; at 50.0 µM) of the same compound?
A: Its growth inhibition is 68.2%.

Q: What about the growth inhibition [2, 7] of the same compound?
A: Its growth inhibition is -20%.

Q: What about the growth inhibition [2, 8] of the same compound?
A: The growth inhibition was -25%.

Q: What about the growth inhibition ([2]; at 50.0 µM) of the same compound?
A: Its growth inhibition is 12.7%.

Q: And the growth inhibition [3, 7]?
A: Its growth inhibition is -10%.

Q: And the growth inhibition [3, 8]?
A: The growth inhibition was -26%.

Q: What about the growth inhibition ([3]; at 50.0 µM) of the same compound?
A: Its growth inhibition is 57%.

Q: And the growth inhibition [4, 7]?
A: Its growth inhibition is -5%.

Q: What about the growth inhibition [4, 8] of the same compound?
A: Its growth inhibition is 7%.

Q: What about the growth inhibition ([4]; at 50.0 µM) of the same compound?
A: The growth inhibition was 49.1%.

Q: And the growth inhibition [5, 7]?
A: The growth inhibition was -24%.

Q: What about the growth inhibition [5, 8] of the same compound?
A: The growth inhibition was -20%.

Q: And the growth inhibition ([5]; at 50.0 µM)?
A: The growth inhibition was 70.7% (active).

Q: What about the growth inhibition [6, 7] of the same compound?
A: The growth inhibition was -48%.

Q: What about the growth inhibition [6, 8] of the same compound?
A: The growth inhibition was -69%.

Q: What about the growth inhibition ([6]; at 50.0 µM) of the same compound?
A: The growth inhibition was 61%.

Q: Which results are given for `O=S(=O)(Nc1ccccc1)c1ccccc1C=C(c1ccccc1)c1ccccc1`?
A: growth inhibition [1, 7]: 37%; growth inhibition [1, 8]: 75% (active); growth inhibition ([1]; at 50.0 µM): 85.1% (active); growth inhibition [2, 7]: 35%; growth inhibition [2, 8]: 90% (active); growth inhibition ([2]; at 50.0 µM): 86% (active); growth inhibition [3, 7]: 46%; growth inhibition [3, 8]: 90% (active); growth inhibition ([3]; at 50.0 µM): 86.5% (active); growth inhibition [4, 7]: 13%; growth inhibition [4, 8]: 84% (active); growth inhibition ([4]; at 50.0 µM): 80.3% (active); growth inhibition [5, 7]: 43%; growth inhibition [5, 8]: 82% (active); growth inhibition ([5]; at 50.0 µM): 80.3% (active); growth inhibition [6, 7]: 81% (active); growth inhibition [6, 8]: 84% (active); growth inhibition ([6]; at 50.0 µM): 85.8% (active)

Q: For `Nc1cc(Cl)ccc1C(=O)O`, which growth inhibition [1, 7] is on record?
A: The growth inhibition was 34%.

Q: And the growth inhibition [1, 8]?
A: Its growth inhibition is 78% (active).

Q: And the growth inhibition ([1]; at 50.0 µM)?
A: Its growth inhibition is 81.2% (active).

Q: What about the growth inhibition [2, 7] of the same compound?
A: Its growth inhibition is 7%.

Q: What about the growth inhibition [2, 8] of the same compound?
A: The growth inhibition was 32%.

Q: What about the growth inhibition ([2]; at 50.0 µM) of the same compound?
A: Its growth inhibition is 91.7% (active).

Q: And the growth inhibition [3, 7]?
A: The growth inhibition was 14%.

Q: And the growth inhibition [3, 8]?
A: Its growth inhibition is 39%.

Q: And the growth inhibition ([3]; at 50.0 µM)?
A: Its growth inhibition is 49.8%.

Q: What about the growth inhibition [4, 7] of the same compound?
A: Its growth inhibition is -2%.

Q: And the growth inhibition [4, 8]?
A: Its growth inhibition is 30%.

Q: And the growth inhibition ([4]; at 50.0 µM)?
A: The growth inhibition was 42.7%.

Q: And the growth inhibition [5, 7]?
A: The growth inhibition was 3%.

Q: And the growth inhibition [5, 8]?
A: The growth inhibition was 50%.

Q: What about the growth inhibition ([5]; at 50.0 µM) of the same compound?
A: The growth inhibition was 96.4% (active).

Q: And the growth inhibition [6, 7]?
A: The growth inhibition was 21%.

Q: And the growth inhibition [6, 8]?
A: Its growth inhibition is 59%.

Q: And the growth inhibition ([6]; at 50.0 µM)?
A: The growth inhibition was 50.2%.
